Data from PubChem BioAssay (NCATS).
Records with an inconclusive call do not appear. Active and inactive are the calls of the source. Unless noted, the call rests on the fitted dose curve; in most records, active means well fitted curve in the direction sought with a large enough effect; inconclusive means small, poorly fitted or top-dose-only effect, or another doubt; inactive means no such curve, though single readings can be large; an effect the other way counts as inactive or inconclusive.

What was measured:
[1] = qHTS for differential inhibitors of proliferation of Plasmodium falciparum line 3D7 (AID 1876);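 further: parasite growth measured after three days of culture; 0% = vehicle wells and -100% = reference inhibitor wells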
[2] = qHTS for differential inhibitors of proliferation of Plasmodium falciparum line D10 (AID 1877);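 further: parasites grown with compound for 72 h before DNA staining; plate controls were vehicle wells for no effect and reference inhibitor wells for full effect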
[3] = qHTS for differential inhibitors of proliferation of Plasmodium falciparum line Dd2 (AID 1882); settings: Potency: Plasmodium falciparum Dd2 proliferation inhibition;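 further: series mostly up to about 29 µM; plate controls were DMSO vehicle for no effect and 0.29 µM artemisinin for full effect; nearly all actives have a fitted effect of over 65% in size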
How it was run: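 SYBR Green DNA fluorescence (ex 485, em 535 nm) after overnight lysis quantifies parasite growth; compound exposure lasted 72 h at 37 C on infected red cells at 2.5% hematocrit, 0.3% parasitemia (final). Artemisinin 0.29 uM and vehicle wells define normalization.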

[4] = qHTS for differential inhibitors of proliferation of Plasmodium falciparum line W2 (AID 1883); settings: Potency: Plasmodium falciparum W2 proliferation inhibition;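 further: parasites grown with compound for 72 h before lysis and staining; 0% = vehicle wells and -100% = control inhibitor wells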
[5] = qHTS for differential inhibitors of proliferation of Plasmodium falciparum line HB3 (AID 1886); settings: Potency: Plasmodium falciparum HB3 proliferation inhibition;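 further: parasites grown with compound for 72 h before SYBR Green readout; plate controls were vehicle for no effect and reference inhibitor for full effect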
[6] = qHTS Assay for Modulators of Human Peripheral Myelin Protein 22 (PMP22) Expression/Activity (AID 1967; active means well fitted curve in the direction sought with a large enough effect in the signal ratio; the % refers to the signal ratio;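 further: 0% = untreated cells and 100% end not stated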)
How it was run: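 MSC80 mouse Schwann cells stably carrying Pmp22 promoter–green click beetle luciferase plus EF-alpha–red luciferase control were dosed for 24h at 37 °C. Dual-colour luminescence was filter-overlap corrected; %Activity came from green/red ratio versus untreated cells.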

[7] = target: Ferritin light chain (Equus caballus) (UniProt P02791); experiment: qHTS Validation Assay for Identification of Novel General Anesthetics (AID 2323); further: series mostly up to about 77 µM; on the % scale 0 is the no-effect control and ±100 the full control effect
Sequence of Ferritin light chain (Equus caballus) (P02791 2-175 limits assumed): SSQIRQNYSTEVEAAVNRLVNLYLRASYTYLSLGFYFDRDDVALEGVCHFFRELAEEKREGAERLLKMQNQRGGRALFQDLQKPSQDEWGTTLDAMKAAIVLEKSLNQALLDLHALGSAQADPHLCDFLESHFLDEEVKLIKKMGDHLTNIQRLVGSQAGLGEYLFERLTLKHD
How it was run: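 Competitive displacement of profluorescent 1-aminoanthracene (1-AMA, 50% saturated solution in PBS) from 10 uM horse-spleen apoferritin. Compounds incubated 10 min at room temperature; fluorescence read at 380 nm excitation/535 nm emission, normalized to free 1-AMA and complex, fitted with four-parameter Hill equation.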

[8] = target: ATP-dependent DNA helicase Q1 (Homo sapiens) (UniProt P46063); experiment: qHTS Validation Assay for Inhibitors of RecQ-Like Dna Helicase 1 (RECQ1) (AID 2353);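 further: plate controls were DMSO vehicle for no effect and enzyme-free control for full effect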
Sequence of ATP-dependent DNA helicase Q1 (Homo sapiens) (P46063 whole entry, looked up): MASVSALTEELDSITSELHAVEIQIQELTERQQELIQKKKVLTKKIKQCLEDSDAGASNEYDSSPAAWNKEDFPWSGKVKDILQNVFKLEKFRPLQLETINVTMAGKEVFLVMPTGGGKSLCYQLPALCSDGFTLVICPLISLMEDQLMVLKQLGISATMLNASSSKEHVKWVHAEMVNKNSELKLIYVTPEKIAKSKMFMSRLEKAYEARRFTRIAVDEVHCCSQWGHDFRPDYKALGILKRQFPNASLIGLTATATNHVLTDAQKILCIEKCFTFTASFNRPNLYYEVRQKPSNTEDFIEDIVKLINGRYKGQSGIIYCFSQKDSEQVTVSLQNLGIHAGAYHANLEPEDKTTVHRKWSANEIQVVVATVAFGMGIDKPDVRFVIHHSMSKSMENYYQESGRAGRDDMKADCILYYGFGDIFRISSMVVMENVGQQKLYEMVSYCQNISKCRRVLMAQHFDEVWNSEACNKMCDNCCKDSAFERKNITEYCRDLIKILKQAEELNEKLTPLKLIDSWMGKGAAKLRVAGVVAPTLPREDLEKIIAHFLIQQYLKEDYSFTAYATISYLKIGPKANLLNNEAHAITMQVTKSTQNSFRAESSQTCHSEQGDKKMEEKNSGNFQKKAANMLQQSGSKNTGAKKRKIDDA
How it was run: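 RECQ1T1 50 nM; forked duplex (20 bp + 30-nt ss tails) 200 nM, ATP 2 mM final; pH 8.0, 2 mM MgCl2, 2.5 ug/ml poly(dI-dC); 15 min compound preincubation; discontinuous kinetic read over 2 h at RT.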

[9] = Validation screen for small molecules that induce DNA re-replication in MCF 10A normal breast cells (AID 463097); further: 0% is about no effect; nearly all actives have a fitted effect of over 60% in size
How it was run: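 Readout: Hoechst nuclear fluorescence intensity, 405 ex / 500-530 em, by scanning plate imager; re-replication scored as increase in nuclei with elevated DNA content. Cells exposed to compound 48 hr, 37 C, 5% CO2 beforehand.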

[10] = Quantitative high throughput screen for delayed death inhibitors of the malarial parasite plastid, 96 hour incubation (AID 488745);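 further: luciferase-expressing P. falciparum in erythrocytes at 2% hematocrit and 0.1% parasitemia; series mostly up to about 29 µM; on the % scale 0 is the no-effect control and ±100 the full control effect; nearly all actives have a fitted effect of over 70% in size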
How it was run: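 Readout is firefly luciferase luminescence from an integrated reporter in P. falciparum; lower signal marks inhibited growth. Cultures at 2% hematocrit and 0.1% parasitemia were treated with compound across two generations (96 h, 37 C, 5% CO2).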

[11] = Quantitative high throughput screen for delayed death inhibitors of the malarial parasite plastid, 48 hour incubation (AID 488752); further: on the % scale 0 is the no-effect control and ±100 the full control effect; nearly all actives have a fitted effect of over 65% in size
How it was run: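 First, compound was pinned into RPMI 1640 medium containing 0.5% Albumax. Next, reporter-parasite-infected erythrocytes were added to 2% hematocrit and 0.1% parasitemia. After 48 h at 37 C under 5% CO2, luciferase detection reagent was added and luminescence read.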

[12] = target: M-phase phosphoprotein 8 (Homo sapiens) (UniProt Q99549); experiment: qHTS Validation Assay for Inhibitors for MPP8 Chromodomain Interactions with Methylated Histone Tails (AID 488949);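 further: AlphaScreen signal from MPP8 chromodomain bound to biotinylated H3K9me3 peptide; top concentration of the series differs between compounds; on the % scale 0 is the no-effect control and ±100 the full control effect; nearly all actives have a fitted effect of over 55% in size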
Sequence of M-phase phosphoprotein 8 (Homo sapiens) (Q99549 whole entry, looked up): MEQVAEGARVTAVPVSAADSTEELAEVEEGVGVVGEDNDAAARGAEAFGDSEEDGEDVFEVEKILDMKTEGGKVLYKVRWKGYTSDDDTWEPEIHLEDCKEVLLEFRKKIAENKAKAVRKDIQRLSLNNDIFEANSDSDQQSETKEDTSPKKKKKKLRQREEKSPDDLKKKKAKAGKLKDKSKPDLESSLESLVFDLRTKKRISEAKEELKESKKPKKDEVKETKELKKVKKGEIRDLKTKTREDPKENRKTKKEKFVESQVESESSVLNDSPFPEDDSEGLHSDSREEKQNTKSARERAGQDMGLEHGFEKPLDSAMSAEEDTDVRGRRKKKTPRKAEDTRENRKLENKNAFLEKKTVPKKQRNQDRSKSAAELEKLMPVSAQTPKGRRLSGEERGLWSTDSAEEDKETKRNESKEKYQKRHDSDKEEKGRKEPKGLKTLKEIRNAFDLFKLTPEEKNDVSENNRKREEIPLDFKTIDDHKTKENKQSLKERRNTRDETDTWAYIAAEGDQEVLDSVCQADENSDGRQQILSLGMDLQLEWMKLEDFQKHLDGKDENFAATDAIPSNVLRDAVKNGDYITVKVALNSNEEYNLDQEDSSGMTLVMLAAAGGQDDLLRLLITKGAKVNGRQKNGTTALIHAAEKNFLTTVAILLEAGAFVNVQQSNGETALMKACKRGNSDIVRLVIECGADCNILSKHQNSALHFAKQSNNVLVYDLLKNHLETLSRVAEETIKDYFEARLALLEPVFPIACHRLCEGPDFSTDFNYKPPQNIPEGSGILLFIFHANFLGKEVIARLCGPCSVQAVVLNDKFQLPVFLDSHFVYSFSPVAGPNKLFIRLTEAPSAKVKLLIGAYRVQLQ
How it was run: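 MPP8 (50 nM) was preincubated with biotinylated H3(1-18)K9me3 peptide (50 nM) in PBS pH 7.4, 0.01% Tween-20 for 30 min at room temperature, then with compounds for 30 min; binding was detected by AlphaScreen.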

[13] = target: Transient receptor potential cation channel subfamily V member 1 (Homo sapiens) (UniProt Q8NER1); experiment: HTS Assay for Compounds that Act as Enhancers of the Vanilloid Receptor 1 (AID 488979); further: 0% is about no effect
Sequence of Transient receptor potential cation channel subfamily V member 1 (Homo sapiens) (Q8NER1 whole entry, looked up): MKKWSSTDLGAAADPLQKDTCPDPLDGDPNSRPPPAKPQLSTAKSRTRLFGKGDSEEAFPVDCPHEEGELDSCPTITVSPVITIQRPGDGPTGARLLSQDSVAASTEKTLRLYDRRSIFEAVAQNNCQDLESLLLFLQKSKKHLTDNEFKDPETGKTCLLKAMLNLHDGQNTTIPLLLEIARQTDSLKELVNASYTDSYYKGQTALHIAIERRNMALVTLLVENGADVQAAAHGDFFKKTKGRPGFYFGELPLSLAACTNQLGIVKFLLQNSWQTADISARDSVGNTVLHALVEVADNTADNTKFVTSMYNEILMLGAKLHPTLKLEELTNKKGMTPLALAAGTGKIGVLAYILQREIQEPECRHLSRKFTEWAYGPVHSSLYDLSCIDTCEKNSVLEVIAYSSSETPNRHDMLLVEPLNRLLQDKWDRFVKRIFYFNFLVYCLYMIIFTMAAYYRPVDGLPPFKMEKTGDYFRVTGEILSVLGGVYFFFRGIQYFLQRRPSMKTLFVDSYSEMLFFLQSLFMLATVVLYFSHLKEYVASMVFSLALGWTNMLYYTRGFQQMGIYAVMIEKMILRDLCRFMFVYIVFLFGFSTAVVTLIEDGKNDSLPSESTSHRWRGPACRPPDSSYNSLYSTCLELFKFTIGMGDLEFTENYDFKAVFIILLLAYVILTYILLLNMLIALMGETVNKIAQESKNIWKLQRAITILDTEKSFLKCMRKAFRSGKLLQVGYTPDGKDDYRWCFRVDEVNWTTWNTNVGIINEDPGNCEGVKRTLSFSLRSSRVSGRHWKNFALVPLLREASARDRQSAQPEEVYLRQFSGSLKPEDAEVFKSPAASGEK
How it was run: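 TRPV1-expressing cells loaded with Fluo-8 calcium dye; compounds added and calcium influx read kinetically for 3 min (agonist phase), then capsaicin at EC20 added and read 2 min more for enhancement. Fluorescence ex 480/em 520 nm.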

[14] = target: Thyrotropin receptor (Homo sapiens) (UniProt P16473); experiment: qHTS Assay for Antagonists of the Thyroid Stimulating Hormone Receptor (AID 488980); further: series mostly up to about 58 µM; 0% is about no effect
Sequence of Thyrotropin receptor (Homo sapiens) (P16473 whole entry, looked up): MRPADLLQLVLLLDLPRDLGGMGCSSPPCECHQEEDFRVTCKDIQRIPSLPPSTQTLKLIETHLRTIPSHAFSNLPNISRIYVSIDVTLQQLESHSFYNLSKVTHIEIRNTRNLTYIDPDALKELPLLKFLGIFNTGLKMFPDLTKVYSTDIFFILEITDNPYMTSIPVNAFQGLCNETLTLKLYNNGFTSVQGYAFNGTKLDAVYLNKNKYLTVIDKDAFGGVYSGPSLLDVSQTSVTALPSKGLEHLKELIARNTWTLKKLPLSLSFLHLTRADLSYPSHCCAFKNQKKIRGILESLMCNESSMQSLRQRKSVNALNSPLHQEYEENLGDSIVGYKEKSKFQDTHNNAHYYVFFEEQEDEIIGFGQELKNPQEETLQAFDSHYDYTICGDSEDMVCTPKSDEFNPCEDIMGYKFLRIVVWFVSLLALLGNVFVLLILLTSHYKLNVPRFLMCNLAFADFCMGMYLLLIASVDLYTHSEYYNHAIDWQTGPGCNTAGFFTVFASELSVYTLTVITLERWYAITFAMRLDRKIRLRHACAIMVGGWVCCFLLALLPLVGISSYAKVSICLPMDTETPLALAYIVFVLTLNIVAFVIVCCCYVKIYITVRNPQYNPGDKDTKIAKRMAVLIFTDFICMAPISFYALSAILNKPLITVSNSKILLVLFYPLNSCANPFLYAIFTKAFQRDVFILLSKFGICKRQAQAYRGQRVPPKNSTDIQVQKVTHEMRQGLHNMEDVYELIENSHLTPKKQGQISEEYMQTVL
How it was run: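 HEK293 cells transfected with human TSHR, suspended in HEPES-buffered HBSS with 70 uM RO 20-1724, were treated with compounds plus TSH at EC80 (4 nM final). cAMP was measured by competitive HTRF (cryptate anti-cAMP antibody, cAMP-d2 acceptor).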

[15] = target: Thyrotropin-releasing hormone receptor (Homo sapiens) (UniProt P34981); experiment: qHTS for Small Molecule Agonists and Allosteric Enhancers of Human TRH Receptor: Validation Screen for Agonists (AID 493127;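 active means calcium activation more than 3 SD above the typical response in the agonist read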;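 further: intracellular calcium rise by fluo-8 fluorescence before TRH EC20 addition; 0% is about no effect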); settings: TRH receptor agonist cell assay; at 2 µM; active compounds read high
How it was run: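 Compounds are added by online pintool to dye-loaded TRHR cells while fluorescence is recorded every second. A rise in calcium signal during the agonist read marks activation; a later 10 nM TRH addition (EC20) serves the separate enhancer mode.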

[16] = target: Galactokinase (Homo sapiens) (UniProt P51570); experiment: qHTS Validation Assay for Inhibitors of Human Galactokinase (GALK) (AID 493189); further: 0% is about no effect
Sequence of Galactokinase (Homo sapiens) (P51570 whole entry, looked up): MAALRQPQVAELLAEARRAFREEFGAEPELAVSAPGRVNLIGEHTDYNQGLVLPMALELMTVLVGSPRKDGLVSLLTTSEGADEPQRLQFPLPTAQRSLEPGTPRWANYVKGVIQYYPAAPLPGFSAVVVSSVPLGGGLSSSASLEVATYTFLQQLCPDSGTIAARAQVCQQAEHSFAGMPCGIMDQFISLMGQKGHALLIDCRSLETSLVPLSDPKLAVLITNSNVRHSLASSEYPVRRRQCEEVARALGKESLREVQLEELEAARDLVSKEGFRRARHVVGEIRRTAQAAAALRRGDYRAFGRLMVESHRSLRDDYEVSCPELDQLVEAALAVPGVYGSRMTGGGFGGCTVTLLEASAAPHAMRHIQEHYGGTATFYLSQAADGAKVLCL
How it was run: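 GALK (5 nM) with 35 uM ATP and 100 uM galactose in HEPES pH8.0, MgCl2, NaCl, DTT, BSA; 1 h at room temperature. Residual ATP read by Kinase-Glo Plus luminescence after 10 min.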

[17] = target: Voltage-gated inwardly rectifying potassium channel KCNH2 (Homo sapiens) (UniProt Q12809); experiment: qHTS Assay for Small Molecule Inhibitors of the Human hERG Channel Activity (AID 588834);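 further: top concentration of the series differs between compounds; on the % scale 0 is the no-effect control and ±100 the full control effect; lower thallium flux fluorescence means stronger hERG block; nearly all actives have a fitted effect of over 50% in size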
Sequence of Voltage-gated inwardly rectifying potassium channel KCNH2 (Homo sapiens) (Q12809 whole entry, looked up): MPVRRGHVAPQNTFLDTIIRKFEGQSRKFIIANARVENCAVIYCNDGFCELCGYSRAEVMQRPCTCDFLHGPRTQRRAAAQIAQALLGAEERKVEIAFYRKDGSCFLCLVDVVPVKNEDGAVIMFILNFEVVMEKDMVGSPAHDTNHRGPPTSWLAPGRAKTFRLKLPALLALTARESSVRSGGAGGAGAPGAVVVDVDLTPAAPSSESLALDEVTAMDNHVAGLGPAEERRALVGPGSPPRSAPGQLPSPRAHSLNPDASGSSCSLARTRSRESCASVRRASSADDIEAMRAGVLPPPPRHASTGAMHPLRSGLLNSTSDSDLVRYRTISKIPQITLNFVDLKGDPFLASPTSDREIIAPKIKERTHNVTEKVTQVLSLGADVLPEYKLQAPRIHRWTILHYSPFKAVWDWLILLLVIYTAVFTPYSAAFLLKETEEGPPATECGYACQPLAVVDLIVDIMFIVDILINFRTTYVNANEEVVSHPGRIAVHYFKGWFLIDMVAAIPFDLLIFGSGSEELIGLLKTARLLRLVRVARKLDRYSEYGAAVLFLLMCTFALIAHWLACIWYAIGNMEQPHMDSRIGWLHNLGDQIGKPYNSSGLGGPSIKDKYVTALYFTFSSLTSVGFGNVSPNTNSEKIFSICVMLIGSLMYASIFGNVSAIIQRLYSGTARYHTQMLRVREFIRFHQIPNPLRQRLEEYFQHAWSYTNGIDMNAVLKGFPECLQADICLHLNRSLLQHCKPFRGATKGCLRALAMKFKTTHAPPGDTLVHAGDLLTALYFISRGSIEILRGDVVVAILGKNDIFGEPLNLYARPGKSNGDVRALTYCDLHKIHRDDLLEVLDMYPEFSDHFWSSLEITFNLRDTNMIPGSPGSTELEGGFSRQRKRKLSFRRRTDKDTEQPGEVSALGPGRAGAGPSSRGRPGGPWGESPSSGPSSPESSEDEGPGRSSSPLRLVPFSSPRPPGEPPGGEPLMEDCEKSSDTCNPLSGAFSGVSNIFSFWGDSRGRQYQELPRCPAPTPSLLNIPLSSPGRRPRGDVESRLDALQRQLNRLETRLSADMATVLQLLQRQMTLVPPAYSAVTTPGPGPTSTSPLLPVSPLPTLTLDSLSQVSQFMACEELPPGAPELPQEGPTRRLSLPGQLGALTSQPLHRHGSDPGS
How it was run: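 In hERG-transduced U2OS cells, dye-loaded for 1 hr at room temperature in dark, test compounds incubated 10 min at 37 °C before thallium stimulation. AC50 values derived by Hill modelling of concentration-response.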

[18] = test system: Zika virus NS2B-NS3 protease; experiment: Primary screen GU AMC qHTS for Zika virus inhibitors (AID 1347154);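 further: 0% = no-inhibitor control and -100% = no-enzyme control; nearly all actives have a fitted effect of over 70% in size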
How it was run: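 Unlinked Zika NS2B hydrophilic domain/NS3 protease domain noncovalent complex (25 nM final) in 10 mM Tris-HCl pH 8.0, 0.01% Tween 20, with AMC peptide substrate. Fluorescence (ex 340, em 450 nm) change over 15 min, room temperature; percent inhibition fitted to 4-parameter Hill equation.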

[19] = Primary qHTS for small molecule stabilizers of the endoplasmic reticulum resident proteome: Secreted ER Calcium Modulated Protein (SERCaMP) assay (AID 1508630); further: on the % scale 0 is the no-effect control and ±100 the full control effect
How it was run: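 The SH-SY5Y reporter protocol was run at 3 concentrations up to 38.3 uM (primary) or 11 concentrations (follow-up): 16 h compound, 100 nM thapsigargin for 4 h, then extracellular luciferase luminescence.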

COc1ccc(CCN)cc1O
inactive: Potency [1] | Potency [2] | Potency [3] | Potency [4] | Potency [5] | outcome [6] | outcome [7] | Potency [8] | Potency [9] | Potency [10] | Potency [11] | Potency [12] | outcome [13] | outcome [14] | activation [15] 1.06% | outcome [16] | Potency [17] | Potency [18] | Potency [19]
